Rows were chosen to be rich in hits. Some 28% of all compounds tested hit in one or more screens of this group.
PLK1 kinase inh = inhibitors of human PLK1 kinase | actives 0.53% (n = 97,000) | inhibition, % at 10 µM | P53350 | recombinant PLK1 kinase, TR-FRET peptide phosphorylation;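 active = inhibition of 50% or more in the single-concentration screen; inactive = inhibition below 50%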;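 also: 0% = DMSO max control and 100% = H-89 dihydrochloride min control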
CYP2C9 inh = human CYP2C9 inhibition. CYP2C9 Supersomes, luciferin-H conversion, luminescence. actives 20% (n = 96,000). inhibition, % at 5 µM;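 active = blocking of liver enzyme CYP2C9 beyond about 50% at 5 µM, limit read from the data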
Plk1 PBD FP = Plk1 (human) PBD binding inhibition; inhibition, %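 (tested at about 20 µM)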; Plk1 PBD phosphopeptide binding, fluorescence polarization; P53350; AID 693; actives 0.13% (n = 97,000); in the data active = inhibition above about 34%, passing the limit was not always enough
CYP2C19 inhib = inhibitors of human CYP2C19. P33261. CYP2C19 Supersomes, luciferin-H EGE luminescence, 30 min. inhibition, % at 5 µM. actives 21% (n = 96,000). AID 778;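 active = CYP2C19 inhibition above a set limit at 5 µM in the primary screen, cut at about 50% in these data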;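 also: plate controls were negative control wells for no effect and 2.5 mM tranylcypromine positive control for full effect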
Target sequence (P33261 whole entry, looked up): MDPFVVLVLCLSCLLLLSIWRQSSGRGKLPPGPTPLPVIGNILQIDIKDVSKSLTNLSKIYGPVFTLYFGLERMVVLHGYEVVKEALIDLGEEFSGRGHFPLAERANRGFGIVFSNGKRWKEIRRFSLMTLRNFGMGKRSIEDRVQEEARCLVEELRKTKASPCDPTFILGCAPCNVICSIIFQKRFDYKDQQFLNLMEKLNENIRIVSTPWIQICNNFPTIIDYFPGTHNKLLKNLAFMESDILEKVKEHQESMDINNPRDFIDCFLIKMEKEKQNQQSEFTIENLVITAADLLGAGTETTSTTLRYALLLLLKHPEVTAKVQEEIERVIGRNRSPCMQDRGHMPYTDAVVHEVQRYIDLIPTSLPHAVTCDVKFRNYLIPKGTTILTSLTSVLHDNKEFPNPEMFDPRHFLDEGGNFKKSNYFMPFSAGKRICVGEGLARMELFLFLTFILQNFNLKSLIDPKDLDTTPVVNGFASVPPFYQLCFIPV
CYP2C19 act = increases human CYP2C19 enzyme activity; P33261; recombinant CYP2C19, luciferin-H EGE luminescence; active compounds read high; 0 = fully inhibited enzyme, 1 = untreated enzyme; activation factor at 5 µM; 96,000 tested, under 10 active;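 active = activation factor of at least 2 at 5 µM in the primary screen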;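 also: 0 = wells with 2.5 mM tranylcypromine and 1 = vehicle-only wells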
CYP2C9 activ = activators of human CYP2C9; actives 1.4% (n = 96,000); recombinant CYP2C9, luciferin-H conversion, luminescence; active compounds read high; factor 1 = untreated enzyme, 0 = blocked; activation factor at 5 µM; AID 1024; P11712;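 active = activation factor of 2 or more for CYP2C9 at a 5 µM dose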;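 also: 0 = sulfaphenazole-blocked wells and 1 = vehicle-only wells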
* = called active by the depositor.

How did O=S(=O)(c1ccc(Oc2ccc(S(=O)(=O)N3CCOCC3)cc2)cc1)N1CCOCC1 do in these assays?
CYP2C9 inh: -14; CYP2C19 inhib: -2; CYP2C19 act: 1; CYP2C9 activ: 1.1

What do the screens show for `O=C(c1cccc(F)c1)N1CCN(c2cc(N3CCCCC3)c(F)cc2[N+](=O)[O-])CC1`?
PLK1 kinase inh: -7; CYP2C9 inh: 89*; Plk1 PBD FP: -23; CYP2C19 inhib: 91*; CYP2C19 act: 0.1; CYP2C9 activ: 0.1

How did Cc1ccc(S(=O)(=O)N2C(=O)CCC2C(=O)Nn2cnnc2)cc1 (stereo not given) do in these assays?
PLK1 kinase inh: -4; CYP2C9 inh: -23; Plk1 PBD FP: 13; CYP2C19 inhib: -11; CYP2C19 act: 1.1; CYP2C9 activ: 1.2

Results for Cc1nc2c(C(=O)NCc3ccc4c(c3)OCO4)cnn2c(C)c1Cc1ccc(F)cc1Cl ?
PLK1 kinase inh: -13; CYP2C9 inh: 86*; Plk1 PBD FP: 6; CYP2C19 inhib: 59*; CYP2C19 act: 0.4; CYP2C9 activ: 0.1

Results for COCC(C)n1c(SCc2nc(N)nc(Nc3ccccc3C)n2)nc2ccccc2c1=O (stereo not given) ?
PLK1 kinase inh: -10; CYP2C9 inh: 95*; Plk1 PBD FP: -7; CYP2C19 inhib: 74*; CYP2C19 act: 0.3; CYP2C9 activ: 0

Results for CN1C(=O)C(CC(=O)Nc2ccc(F)cc2)N(CCCc2ccccc2)C1=S (stereo not given) ?
PLK1 kinase inh: -14; CYP2C9 inh: 89*; Plk1 PBD FP: -2; CYP2C19 inhib: 60*; CYP2C19 act: 0.4; CYP2C9 activ: 0.1

What do the screens show for `CC1=NC(=O)C(N=Nc2cccc3ccccc23)N1c1ccccc1` (stereo not given)?
PLK1 kinase inh: -11; Plk1 PBD FP: -26

How did CCOCCCNS(=O)(=O)c1ccc2c(c1)oc(=O)n2CC(=O)OCC do in these assays?
PLK1 kinase inh: -5; CYP2C9 inh: 19; Plk1 PBD FP: -20; CYP2C19 inhib: -10; CYP2C19 act: 1.1; CYP2C9 activ: 0.8

Results for CCOC(=O)N1CCN(c2c(NCc3ccccn3)c(=O)c2=O)CC1 ?
PLK1 kinase inh: 15; CYP2C9 inh: -17; Plk1 PBD FP: -25; CYP2C19 inhib: 27; CYP2C19 act: 0.7; CYP2C9 activ: 1.2

How did O=C(CN(CCc1ccccc1)C(=O)CN1C(=O)COc2ccccc21)NCc1ccco1 do in these assays?
PLK1 kinase inh: -13; CYP2C9 inh: 30; Plk1 PBD FP: -10; CYP2C19 inhib: 36; CYP2C19 act: 0.6; CYP2C9 activ: 0.7

Results for COC(=O)C1=C(C)N(c2ccc(F)cc2)C(=O)C1 ?
PLK1 kinase inh: -7; CYP2C9 inh: 3; Plk1 PBD FP: 28; CYP2C19 inhib: 60*; CYP2C19 act: 0.4; CYP2C9 activ: 1

Results for O=C(CSc1nnc(-c2cccnc2)n1-c1ccccc1)Nc1ccccc1 ?
PLK1 kinase inh: -15; Plk1 PBD FP: 7

Results for CC(NC(=O)c1ccc(CS(=O)(=O)c2cccc(C(F)(F)F)c2)o1)c1ccc2c(c1)OCCO2 (stereo not given) ?
PLK1 kinase inh: -2; CYP2C9 inh: 62*; Plk1 PBD FP: -9; CYP2C19 inhib: 64*; CYP2C19 act: 0.4; CYP2C9 activ: 0.4

Results for CCc1ccc(NC(=O)CSc2nc3cc(C(=O)OC)ccc3c(=O)n2CC2CCCO2)cc1 (stereo not given) ?
PLK1 kinase inh: -12; CYP2C9 inh: 46; Plk1 PBD FP: -3; CYP2C19 inhib: 20; CYP2C19 act: 0.8; CYP2C9 activ: 0.5

How did CCCc1cc(=O)oc2cc(C)cc(OC(=O)c3ccco3)c12 do in these assays?
PLK1 kinase inh: -9; CYP2C9 inh: 3; Plk1 PBD FP: -15; CYP2C19 inhib: 8; CYP2C19 act: 0.9; CYP2C9 activ: 1

What do the screens show for `CCOc1ccccc1N(CC(=O)NC1CCCCC1)S(C)(=O)=O`?
CYP2C9 inh: 20; CYP2C19 inhib: 34; CYP2C19 act: 0.7; CYP2C9 activ: 0.8

What do the screens show for `COc1ccc2nc(SCC(N)=O)[nH]c2c1`?
PLK1 kinase inh: -5; CYP2C9 inh: -16; Plk1 PBD FP: 11; CYP2C19 inhib: -13; CYP2C19 act: 1.1; CYP2C9 activ: 1.2

Results for CCOc1ccc(CCNC(=O)C2CCN(c3nn4c(=O)cc(C)nc4s3)CC2)cc1OCC ?
CYP2C9 inh: 57*; CYP2C19 inhib: 54*; CYP2C19 act: 0.5; CYP2C9 activ: 0.4

What do the screens show for `Nc1nn(S(=O)(=O)c2cccc3nsnc23)cc1-c1ccc(Br)cc1`?
PLK1 kinase inh: 11; CYP2C9 inh: 100*; Plk1 PBD FP: -16; CYP2C19 inhib: 100*; CYP2C19 act: 0; CYP2C9 activ: 0
